High-throughput results (PubChem)
rCAG RNA binder: binds r(CAG) RNA repeats; AID 651821; r(CAG) RNA repeat, TO-PRO-1 dye displacement fluorescence; 370,000 tested, 1.3% active; inhibition, % at 3 µM;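 active = inhibition above the plate cutoff, the mean of all test compounds on that plate plus 3 SD, cut at about 35% in these data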;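 note: 0% = DMSO alone and 100% = 100 µM mitoxantrone as full dye displacement; higher means more dye released from RNA so lower well fluorescence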
NR3A LBD binder: NR3A (human) ligand-binding domain modulation. NR3A LBD differential scanning fluorimetry, Tm shift; 0% = protein alone, 100% = glycine-bound protein. 340,000 tested, 2.5% active. Tm shift relative to glycine control, % at 25 µM;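 active = melting temperature shift of at least 10% of the positive control shift, at one fixed dose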
FAS-TE inh: blocks the thioesterase domain of human fatty acid synthase; inhibition, % at 15 µM; recombinant FAS-TE, OMFH fluorogenic substrate, fluorescence endpoint; 360,000 tested, 0.67% active;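 active = compounds whose normalised, plate-corrected inhibition of enzyme fluorescence in the single-dose primary screen is 50% or more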;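 note: 0% = DMSO with enzyme and 100% = substrate without enzyme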
Target sequence (P49327 whole entry, looked up, the tested form may be a part): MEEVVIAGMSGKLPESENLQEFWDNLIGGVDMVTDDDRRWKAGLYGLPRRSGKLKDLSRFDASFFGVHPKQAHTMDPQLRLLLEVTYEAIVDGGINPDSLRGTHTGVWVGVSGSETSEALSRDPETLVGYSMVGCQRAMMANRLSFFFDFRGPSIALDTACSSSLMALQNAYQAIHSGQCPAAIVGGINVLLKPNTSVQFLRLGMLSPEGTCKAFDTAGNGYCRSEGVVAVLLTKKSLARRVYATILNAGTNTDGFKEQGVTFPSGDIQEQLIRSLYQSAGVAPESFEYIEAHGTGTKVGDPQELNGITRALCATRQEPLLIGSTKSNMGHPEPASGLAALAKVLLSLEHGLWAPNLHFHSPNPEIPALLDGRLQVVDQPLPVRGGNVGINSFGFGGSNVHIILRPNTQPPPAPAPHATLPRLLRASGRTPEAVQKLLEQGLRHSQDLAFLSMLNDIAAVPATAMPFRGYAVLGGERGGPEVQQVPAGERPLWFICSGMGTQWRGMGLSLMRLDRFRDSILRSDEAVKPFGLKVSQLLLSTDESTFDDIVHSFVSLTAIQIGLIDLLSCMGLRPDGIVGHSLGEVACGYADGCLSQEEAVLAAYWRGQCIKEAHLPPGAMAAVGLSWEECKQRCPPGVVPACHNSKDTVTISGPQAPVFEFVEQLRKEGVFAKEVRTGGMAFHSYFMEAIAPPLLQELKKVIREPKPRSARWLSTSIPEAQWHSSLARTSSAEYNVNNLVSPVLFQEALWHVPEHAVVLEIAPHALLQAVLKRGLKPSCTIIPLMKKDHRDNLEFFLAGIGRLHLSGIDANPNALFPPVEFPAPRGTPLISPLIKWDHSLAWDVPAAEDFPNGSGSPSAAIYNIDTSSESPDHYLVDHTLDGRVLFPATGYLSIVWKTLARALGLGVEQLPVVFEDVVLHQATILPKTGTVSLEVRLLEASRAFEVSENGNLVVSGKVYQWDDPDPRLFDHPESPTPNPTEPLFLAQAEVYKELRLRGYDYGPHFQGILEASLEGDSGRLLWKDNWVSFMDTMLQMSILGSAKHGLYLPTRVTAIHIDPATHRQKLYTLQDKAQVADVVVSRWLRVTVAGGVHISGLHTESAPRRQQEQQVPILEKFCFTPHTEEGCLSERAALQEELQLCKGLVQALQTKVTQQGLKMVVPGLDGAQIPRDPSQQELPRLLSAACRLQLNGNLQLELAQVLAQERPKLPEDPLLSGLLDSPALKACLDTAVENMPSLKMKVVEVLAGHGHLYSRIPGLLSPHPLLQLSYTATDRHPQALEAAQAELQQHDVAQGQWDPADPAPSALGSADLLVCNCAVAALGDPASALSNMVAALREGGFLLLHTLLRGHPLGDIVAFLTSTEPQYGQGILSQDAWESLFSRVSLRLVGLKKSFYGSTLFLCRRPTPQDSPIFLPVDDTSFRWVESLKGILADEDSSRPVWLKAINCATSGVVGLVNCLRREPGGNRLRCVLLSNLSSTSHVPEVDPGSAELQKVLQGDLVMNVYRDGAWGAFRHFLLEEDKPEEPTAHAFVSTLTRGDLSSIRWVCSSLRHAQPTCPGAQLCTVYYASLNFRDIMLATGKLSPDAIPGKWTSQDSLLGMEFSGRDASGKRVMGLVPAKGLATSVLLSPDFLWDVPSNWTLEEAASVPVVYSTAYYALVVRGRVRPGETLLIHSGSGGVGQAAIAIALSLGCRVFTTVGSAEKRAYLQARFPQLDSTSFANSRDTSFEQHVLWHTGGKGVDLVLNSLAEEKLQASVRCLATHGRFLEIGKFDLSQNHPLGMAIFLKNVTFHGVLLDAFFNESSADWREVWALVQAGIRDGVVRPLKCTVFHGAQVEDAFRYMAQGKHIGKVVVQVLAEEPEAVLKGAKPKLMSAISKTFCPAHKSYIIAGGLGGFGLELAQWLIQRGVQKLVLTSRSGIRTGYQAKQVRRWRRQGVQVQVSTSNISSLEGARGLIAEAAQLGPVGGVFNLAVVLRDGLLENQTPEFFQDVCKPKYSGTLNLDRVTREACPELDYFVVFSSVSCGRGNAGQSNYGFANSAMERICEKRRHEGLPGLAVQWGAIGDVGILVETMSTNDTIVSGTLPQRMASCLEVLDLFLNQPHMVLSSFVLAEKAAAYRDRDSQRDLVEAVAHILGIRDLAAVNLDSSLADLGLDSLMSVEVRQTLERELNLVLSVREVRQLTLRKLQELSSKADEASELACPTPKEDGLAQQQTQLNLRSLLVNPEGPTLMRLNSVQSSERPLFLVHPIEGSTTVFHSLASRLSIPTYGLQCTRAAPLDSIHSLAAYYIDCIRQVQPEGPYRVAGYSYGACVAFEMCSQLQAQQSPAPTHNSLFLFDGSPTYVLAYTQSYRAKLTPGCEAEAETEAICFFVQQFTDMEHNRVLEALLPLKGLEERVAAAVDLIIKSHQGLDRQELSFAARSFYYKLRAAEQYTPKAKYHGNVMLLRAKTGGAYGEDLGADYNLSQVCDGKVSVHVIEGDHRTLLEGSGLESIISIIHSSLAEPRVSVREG
NadD inh: blocks S. aureus nicotinate mononucleotide adenylyltransferase. purified NadD enzyme, colorimetric absorbance read-out. inhibition, % at 20 µM. 360,000 tested, 0.78% active; in the data active = inhibition above about 26%
FAS-TE inh conf: confirmation of human fatty acid synthase thioesterase inhibitors. shares compounds with FAS-TE inh. recombinant FAS-TE, OMFH fluorogenic substrate, fluorescence. inhibition, % at 15 µM. 2,300 tested, 45% active. AID 624325;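 active = compounds inhibiting the enzyme by at least 50% at 15 µM in any one of the replicates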;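 note: 0% = enzyme with DMSO only and 100% = wells lacking enzyme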
* marks the source's active call; other numbers are inactive results; x = no result given. This is a sample that favours compounds with a hit; in the whole collection about 4.3% have one here.

SMILES	rCAG RNA binder	NR3A LBD binder	FAS-TE inh	NadD inh	FAS-TE inh conf
CCOc1ccc(-n2c(SCC(=O)Nc3ccc4c(c3)OCCO4)nc3c(c2=O)SCC3)cc1	-0.2	-6.2	62.1*	21.2	24.7
Cc1ccc([N+](=O)[O-])cc1NC(=O)CCc1ccccc1	0.4	1.3	50.0*	1.1	51.7*
COc1ccc2c(c1)c(CC(=O)Nc1ccccc1OC)c(C)n2C(=O)c1ccc(Cl)cc1	6.3	-2.4	51.6*	1.6	12.2
O=C(CN1CCN(c2ccccc2)CC1)Nc1cccc([N+](=O)[O-])c1	-2.6	1.9	51.3*	-0.8	50.3*
O=S(=O)(Nc1cccc(-c2ccc(N3CCCCCC3)nn2)c1)c1ccc(F)cc1	8.9	-3.4	62.4*	13.8	10.6
C[C@@H]1CN([C@H](C)CO)C(=O)c2cc(NC(=O)Nc3ccc(F)cc3)ccc2O[C@@H](C)CCCCO[C@H]1CN(C)S(=O)(=O)c1ccc(Cl)cc1	13.7	x	69.1*	23.0	34.5
C/C(CCC(=O)O)=N/Nc1ccc([N+](=O)[O-])cc1[N+](=O)[O-]	1.2	1.6	0.5	-0.9	x
Cc1ccc(/C=N/n2c(COc3ccccc3)n[nH]c2=S)s1	21.9	4.2	-5.8	6.8	x
CC[C@@H]1C(c2ccccc2)=NN(c2ccccc2)[C@H]1C(=O)N1CCOC1=O	5.5	-20.2	3.6	1.2	x
CN(C)S(=O)(=O)c1ccc(N2CCCC2)c(C(=O)Nc2nc(-c3ccc(F)cc3)cs2)c1	2.3	-6.1	55.5*	7.9	23.8
O=C(CCCc1ccccc1)Nc1cccc([N+](=O)[O-])c1	-1.4	-7.5	66.1*	-10.8	60.0*
COc1ccc(-c2cc(C(=O)Nc3sc4c(c3C#N)CCCC4)c3ccccc3n2)cc1OC	2.6	2.3	51.6*	24.3	-0.8
C=CCCC(=O)N1CCC(C(=O)NC2CCCc3ccccc32)CC1 (stereo unspecified)	3.2	x	x	x	x
C=CCC[C@@H](Cc1ccc(F)cc1)C(=O)OC[C@H](Cc1c[nH]c2ccccc12)NC(=O)[C@H](CC=C)CC(=O)NCCO	-5.1	-3.8	56.9*	-10.0	68.2*
O=C(N[C@H](c1cccc(Br)c1)[C@@H]1CCCC=C1c1ccccc1)C(F)(F)F	0.8	x	x	x	x
COc1ccc(-c2nn(-c3ccccc3)cc2/C=N/NC(=S)NC(C)C)cc1OC	8.6	1.1	55.6*	4.5	14.8
COc1ccc2c(c1)OC[C@H]1[C@H]2N2C(=O)c3cc(Cl)ccc3NC(=O)[C@@]2(C)[C@H]1c1ccccc1	x	-3.1	66.6*	12.1	16.9
COc1ccc(CNC(=O)c2[nH]c(C(F)(F)F)nc2-c2ccccc2)cc1OC	3.1	x	-2.9	-0.8	x
Cn1cccc1C(=O)N1CCN(S(=O)(=O)c2cccc3ccccc23)CC1	5.1	x	x	x	x
COc1cc([N+](=O)[O-])cc(/C=N/NC(=O)c2cncc(Br)c2)c1O	3.9	-6.0	58.6*	-1.8	70.6*
CCOC(=O)C1=C[C@@H](CC)N(S(=O)(=O)c2ccc(C)cc2)[C@H]1c1ccccc1	-2.5	x	29.8	-7.6	x
Cc1cccn2c(=O)nc(SCC(=O)N3N=C(c4cccs4)CC3c3ccc(F)cc3)nc12 (stereo unspecified)	4.4	-0.4	53.5*	23.2	41.5
O[C@H]1C[C@H](c2ccc(Cl)cc2)N(CC2CCCCC2)C[C@@H]1n1cc(C2CC2)nn1	5.3	x	58.7*	6.7	55.9*
COc1ccc(-c2c(Cc3ccccc3)nc(NC(=O)c3ccccc3)n2Cc2ccccc2)cc1	7.8	x	x	x	x
CC(C)c1ccc2[nH]c(O)c(N=NC(=O)c3cccc(S(=O)(=O)N4CCCCC4)c3)c2c1	3.9	-0.3	58.2*	31.2*	32.0
SMILES	rCAG RNA binder	NR3A LBD binder	FAS-TE inh	NadD inh	FAS-TE inh conf
COc1ccc(C2CC(c3ccc(Cl)cc3)=NN2C(=O)c2cccc([N+](=O)[O-])c2)cc1 (stereo unspecified)	0.8	-2.2	28.6	-4.4	x
COc1ccc([N+](=O)[O-])cc1NC(=O)c1ccc(CN(c2ccc(C)c(C)c2)S(C)(=O)=O)cc1	16.1	-4.4	67.6*	1.2	33.9
CCCCCCCCN1C(=O)[C@@H](CC(=O)N2CCN(C(=O)c3ccco3)CC2)C[C@@]2(C(=O)OC)C1=C[C@H](C1CCCC1)O[C@@H]2C	13.5	x	x	x	x
Cc1ccc(S(=O)(=O)Nc2cccc(-c3ccc4nncn4n3)c2)cc1	7.5	-3.6	54.2*	3.6	51.1*
O=C(N/N=C\c1ccc([N+](=O)[O-])o1)c1cncc(Br)c1	22.0	-2.1	0.9	-0.4	x
COc1ccc(Nc2cc(C(=O)N3CCc4ccccc4C3)c3ccccc3n2)c(OC)c1	2.2	-4.4	61.3*	11.1	28.3
Cc1ccc2c(c1)[C@H]1[C@H](CO2)[C@H](c2ccccc2)[C@]2(C)C(=O)Nc3ccc(F)cc3C(=O)N12	11.2	0.5	83.4*	10.7	44.4
O=C(CN1CCCCCC1)Nc1cccc([N+](=O)[O-])c1	-2.4	-0.7	-4.0	-8.6	x
O=C(Nc1cccc(NC(=O)c2cncc(Br)c2)c1)c1cncc(Br)c1	5.6	-2.4	2.4	5.9	x
O=C(NCCc1cccc(Cl)c1)c1ccc(Cl)c([N+](=O)[O-])c1	-0.5	-6.7	71.9*	-12.0	50.3*
CCN(CC)C(=O)CNc1nnnn1-c1ccccc1	2.4	x	x	x	x
COc1cccc(C2C(C(=O)OC(C)C)=C(C)N=c3s/c(=C\c4ccc(C(=O)O)cc4)c(=O)n32)c1 (stereo unspecified)	18.8	-1.8	3.1	7.3	x
O=C(NC1CCCCC1)N(c1ccccc1)c1nnc(-c2cccc([N+](=O)[O-])c2)s1	3.2	x	69.9*	1.7	62.7*
CCNC(=O)COC(=O)c1ccc(-c2nc3ccccc3s2)s1	-3.0	-4.6	0.5	0.6	x
COC(=O)c1cc(-c2ccc(C(C)=O)cc2)c(=O)n2c1CCC2	2.5	x	x	x	x
O=C(CCc1ccc(O)cc1)c1c(O)cc(O)cc1O	6.4	21.3*	-0.6	-5.7	x
COc1ccc(-c2cc(C(=O)Nc3nc4ccccc4s3)c3ccccc3n2)cc1OC	17.8	-6.8	82.2*	5.7	22.8
Cc1ccc(-n2[nH]c(C)c(/C=N/Nc3ccc([N+](=O)[O-])cc3[N+](=O)[O-])c2=O)cc1	10.0	22.2*	55.1*	5.8	54.6*
COc1cccc(NC(=O)Nc2ccc3c(c2)CCC3)c1	4.4	4.9	12.2	-8.9	x
NS(=O)(=O)c1ccc(NCc2cnc3ccccc3c2)cc1	3.5	x	-5.5	0.2	x
COC(=O)C1CN(Cc2ccc(OC)cc2)CCS(=O)(=O)N1Cc1ccc(OC)cc1 (stereo unspecified)	5.0	x	x	x	x
